Screening data: PubChem, National Center for Advancing Translational Sciences (NCATS)
FUS yeast rescue = qHTS for Suppressors of FUS Proteinopathy: Primary screen using FUS-linked yeast assay | Potency, µM (top dose mostly 76.6 µM), actives largely listed as activators | 390,000 tested, 0.24% active | S. cerevisiae FUS-expressing, growth rescue, OD600, 24 h;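 further: plate controls were DMSO vehicle for no effect and reference control for full effect; nearly all actives have a fitted effect of over 55% in size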
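Galactose (2%) drives FUS expression in yeast precultured in raffinose; seeding density OD 0.005. Test compounds incubated 24hr at 30C and 99% humidity before absorbance at 600 nm was measured.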
gsp antagonist = qHTS for Antagonists of gsp, the Etiologic Mutation Responsible for Fibrous Dysplasia/McCune-Albright Syndrome: qHTS; gsp-mutant cells, cAMP HTRF, 30 min; Potency, µM (series often up to 76.9 µM), for inactives: at the highest dose activity change, negative = inhibition, usual class: inhibitors; 340,000 tested, 0.4% active; AID 624288, 2012; calls by dose curve; cell line not stated here;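 further: intracellular cAMP measured with PDE inhibitor Ro 20-1724 present during compound exposure; on the % scale 0 is the no-effect control and ±100 the full control effect; nearly all actives have a fitted effect of over 65% in size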
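Cells in G418 medium, seeded 16-24 h, 37C; buffer exchange to DPBS + 1 mM CaCl2, 0.5 mM MgCl2, 0.05% BSA; cpds in DMSO + […] (300 uM stock), 30 min 37C; HTRF cAMP detection.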
gsp agonist = qHTS for Agonist of gsp, the Etiologic Mutation Responsible for Fibrous Dysplasia/McCune-Albright Syndrome: qHTS; gsp mutant cells, cAMP HTRF, 30 min; Potency, µM (highest dose often 76.9 µM), without a hit: at the top dose activation (cAMP increase), hits mostly activators; 340,000 tested, 0.13% active; AID 624287, 2012; active means well fitted activation curve with a large enough effect; inconclusive means small, poorly fitted or top-dose-only effect, or another doubt; inactive means no such curve, though single readings can be large or run the other way; cell line not stated here;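 further: phosphodiesterase inhibitor Ro 20-1724 added with compounds to block cAMP breakdown; nearly all actives have a fitted effect of over 60% in size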
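Cells in DMEM/10% FBS with G418 were pretreated with compounds in DMSO plus […] (300 uM stock) for 30 min at 37C. cAMP was measured by HTRF (cAMP-d2 plus anti-cAMP antibody-K) after 30 min at room temperature.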
Mito fusion act = qHTS Assay for Small Molecule Inhibitors of Mitochondrial Division or Activators of Mitochondrial Fusion | S. cerevisiae fusion-defective mutant growth rescue, CellTiterGlo 48 h | Potency, µM (series often up to 46.1 µM), without a hit: at the highest dose growth rescue (activation), hits mostly activators | 320,000 tested, 0.23% active; further: % of control where 0% means no effect; nearly all actives have a fitted effect of over 45% in size
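Yeast fusion mutant, YPEG (non-fermentable carbon), compound, 48 h at 37C non-permissive; CellTiterGlo added, 10 min RT, luminescence read. Rescued growth = division inhibition.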
ALOX12 inh = Primary qHTS assay for inhibitors of human arachidonate 12S-lipoxygenase (ALOX12): Round 2. Polyunsaturated fatty acid lipoxygenase ALOX12 (Homo sapiens), P18054. purified 12hLO, xylenol orange hydroperoxide absorbance. Potency, µM (titrated, usually from 108 µM), for inactives: top-dose activity change, negative = inhibition, usual class: inhibitors. 580,000 tested, 1.1% active; further: on the % scale 0 is the no-effect control and ±100 the full control effect
Target sequence (P18054 whole entry, looked up): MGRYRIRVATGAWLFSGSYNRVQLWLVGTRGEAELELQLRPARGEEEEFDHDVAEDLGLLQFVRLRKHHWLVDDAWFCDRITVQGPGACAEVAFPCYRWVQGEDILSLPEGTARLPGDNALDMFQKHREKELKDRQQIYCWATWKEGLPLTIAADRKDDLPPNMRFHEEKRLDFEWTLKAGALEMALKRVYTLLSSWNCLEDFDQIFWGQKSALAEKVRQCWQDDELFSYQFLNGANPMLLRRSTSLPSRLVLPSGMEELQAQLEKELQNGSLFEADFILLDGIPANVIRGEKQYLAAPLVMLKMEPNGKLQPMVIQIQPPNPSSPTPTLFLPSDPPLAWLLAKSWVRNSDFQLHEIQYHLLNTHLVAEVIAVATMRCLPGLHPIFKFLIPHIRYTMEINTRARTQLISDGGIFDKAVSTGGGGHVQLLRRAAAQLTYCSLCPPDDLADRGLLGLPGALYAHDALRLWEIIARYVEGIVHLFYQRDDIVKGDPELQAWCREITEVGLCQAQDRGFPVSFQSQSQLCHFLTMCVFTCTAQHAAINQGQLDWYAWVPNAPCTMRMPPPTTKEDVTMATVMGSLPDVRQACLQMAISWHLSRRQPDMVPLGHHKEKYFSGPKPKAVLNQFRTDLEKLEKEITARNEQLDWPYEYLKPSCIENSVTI
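Purified human 12hLO (150 nM final) in 25 mM Hepes, 0.01% Triton X-100, pH 7.0 was preincubated 15 min at room temperature with compound. Then 40 uM arachidonic acid was added, 30 min. Hydroperoxide was read by Fe-XO absorbance ratio 573/405 nm.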
* = called active by the depositor; i = inactive; u = inconclusive; x = no result given; ! = a repeat was not active; [ ] = remark or other dose. Rows were chosen to be rich in hits. Some 1.6% of all compounds tested hit in one or more screens of this group. Unless noted, the call rests on the fitted dose curve; in most records, active means well fitted curve in the direction sought with a large enough effect; inconclusive means small, poorly fitted or top-dose-only effect, or another doubt; inactive means no such curve, though single readings can be large; an effect the other way counts as inactive or inconclusive. Potency means the concentration at half of the fitted maximal effect.

SMILES	FUS yeast rescue	gsp antagonist	gsp agonist	Mito fusion act	ALOX12 inh
Clc1cccc(CN2CCSCC2)c1	i	-0.5%	-21.7%	-1.2%	0.355µM*
COc1ccc(-c2ocnc2C(=O)N2CCN(C(=O)C(c3ccccc3)c3ccccc3)CC2)cc1	i	25.1µM*	-7.6%[15.4 µM]	7.6%	u
COc1ccc(OC)c(NC(=O)CSC2=Nc3ccccc3C3=NC(CC(=O)NCc4ccco4)C(=O)N23)c1 (configuration not stated)	i	x	x	x	-18.8%
Cc1ccc(CNC(=O)c2ccc(Cl)c(-n3c(C)nc4cccnc43)c2)cc1	x	x	x	x	-24.7%
O=C(O)CCN1C(=O)/C(=C/c2ccc(-c3nc4ccccc4s3)o2)SC1=S	i	u	-58.2%	3.3%	39.8µM*
CO[C@H]1C=CO[C@@]2(C)Oc3c(C)c(O)c4c(O)c(c(C=NN5CCN(C)CC5)c(O)c4c3C2=O)NC(=O)C(C)=CC=C[C@H](C)[C@H](O)[C@@H](C)[C@@H](O)[C@@H](C)[C@H](OC(C)=O)[C@@H]1C	17.8µM*	u	x	-12.8%	u
COc1ccc(S(=O)(=O)N2CCC(C(=O)NCCC(=O)NCc3ccncc3)CC2)cc1	i	21.7%	-1.6%	3.1%	0.0%
COc1ccc(C(=O)/C=C/c2ccc(-c3ccc(OC)cc3)o2)cc1	x	x	x	x	0.316µM*
Cc1cc(C)cc(Oc2coc3c(CN(C)C)c(O)ccc3c2=O)c1	i	10.9%	6.0%[15.4 µM]	3.1%	6.31µM*
Cc1ccc(N2NC3(CCN(C(N)=O)CC3)NC2=O)cc1	i	3.1%	-23.7%	-1.6%	u
CC(C)OCCCn1c(-c2ccc(Br)cc2)c[nH]c1=S	i	-9.9%	3.0%[15.4 µM]	1.1%	44.7µM*
CCOC(=O)c1c(C)[nH]c(C(=O)C(C)Sc2ccc(Cl)cc2)c1C (configuration not stated)	i	-26.9%	8.2%	-3.4%	11.7%
COc1ccc(C(=O)c2ccc(OC)c(Br)c2)cc1Br	i	8.8%	42.3%	-1.9%	u
Cc1ccc(-c2csc(N/N=C/c3ccco3)n2)cc1	u	-9.5%	5.0%	-17.1%	u
NC(=O)c1c(NC(=O)C2COc3ccccc3O2)sc2c1CCN(Cc1ccccc1)C2 (configuration not stated)	i	i	-15.8%[15.4 µM]	-1.6%	365.9%
COc1ccc(NC(=O)N(C)C[C@H]2Oc3c(NC(=O)Nc4ccc(C(F)(F)F)cc4)cccc3C(=O)N([C@H](C)CO)C[C@@H]2C)cc1	25.1µM*	u	-14.9%	x	-12.7%
CC(C)NC(=O)c1ccc(F)cc1	x	x	x	x	-17.5%
O=C(COC(=O)c1c2c(nc3ccccc13)/C(=C/c1ccco1)CC2)NC1CCCC1	x	-13.2%	u	25.7%	25.1µM*
COc1ccc(C(=O)NNC(=O)C(=O)/C=C(\O)c2ccc(C)cc2)cc1	u	1.7%	-2.4%[15.4 µM]	13.0%	35.5µM*
COc1ccc(-c2nc(NC(=O)c3ccc(OCC(=O)N4CCOCC4)c(OC)c3)sc2C)cc1	x	35.5µM*	-16.5%	-3.9%	-11.0%
COCCCNC(=S)N1CCN(c2nc(-c3ccccc3)cs2)CC1	i	31.6µM*	u	-0.1%	-2.5%
CC(=O)Nc1ccc(-c2csc(Nc3ccc(Br)cc3)n2)cc1	x	x	x	x	-22.9%
COc1ccc(N2CSC3=C(C#N)C(c4cccc(OC)c4OC)CC(=O)N3C2)cc1 (configuration not stated)	i	0.4%	22.5%	5.9%	11.2µM*
COC(=O)c1ccc(CSc2ccc3nnc(-c4cccc(F)c4)n3n2)o1	i	-3.9%	-1.9%	17.1%	28.2µM*
COc1ccc(S(=O)(=O)N2CN(Cc3ccco3)c3nc4ccccc4nc32)cc1	5.62µM*	-8.7%	-10.0%	14.3%	-8.6%
SMILES	FUS yeast rescue	gsp antagonist	gsp agonist	Mito fusion act	ALOX12 inh
Cc1cccc(OCc2nc3c4c(ncn3n2)OC2=C(C(=O)CCC2)C4c2ccco2)c1C (configuration not stated)	x	x	x	x	-3.8%
Cc1ccc(SCCNC(=S)Nc2ccccc2)cc1	i	-13.7%	-1.5%	-1.9%	u
Cc1ccc2nc(SCC(=O)Nc3ccccc3C(=O)Nc3ccccc3)[nH]c2c1	x	x	x	x	1.9%
O=C(c1ccc(-c2nc3ccccc3s2)o1)N1CCN(c2ccccc2O)CC1	i	-31.7%	-1.7%[15.4 µM]	3.3%	-13.6%
COc1cc(OC)cc(C(=O)N2CCC3(CC2)NC(=O)N(c2cccc(Cl)c2)N3)c1	x	x	x	x	1.26µM*
Cc1ccc(CCNC(=O)C2CCCN(S(=O)(=O)c3c(C)noc3/C=C/N(C)C)C2)cc1 (configuration not stated)	20µM*	-17.7%	44.2%	-0.1%	18.9%
COc1ccc(-c2cc(C(=O)Nc3ccc4c(c3)OCO4)on2)cc1OC	x	x	x	x	8.5%
COc1cc(OC)cc(C(=O)/C(=C\c2ccncc2)c2nc3ccccc3o2)c1	x	x	x	x	28.2µM*
CCN(CC)C(=S)SCC(=O)c1ccc(Br)cc1	i	-10.5%	-18.0%	11.2µM*	u
Cc1nnc(N2C(=O)C(O)=C(C(=O)c3ccco3)C2c2ccc(C(C)C)cc2)s1 (configuration not stated)	7.08µM*	-17.6%	u	-0.1%	44.7µM*
O=C(CCc1ncc(-c2ccccc2)o1)NCCSCc1ccccc1	x	x	x	x	-4.5%
CCCC(=O)Nc1ccc(-c2nc3cc(OC)ccc3o2)cc1	x	x	x	x	30.4%
CCOC(=O)CSc1cc(=O)n(C)c2cc(Cl)ccc12	x	-18.8%	15.8µM*	-0.9%	u
CCOC(=O)N/N=C\c1ccc(-c2cc(Cl)ccc2Cl)o1	i	-13.5%	-23.2%	-1.9%	-1.4%
COc1cc(C=C(c2nc3ccccc3s2)c2nc3ccccc3s2)cc(OC)c1O	u	-9.7%	24.9%	17.8µM*	u
O=C(Nc1nncs1)c1c(F)c(F)c(F)c(F)c1F	i	39.8µM*	-0.6%	9.1%	-22.2%
Cc1ccc(CNC(=O)c2ccc(-c3nc(CS(=O)c4ccccc4)c(C)o3)cc2)cc1 (configuration not stated)	i	x	x	x	-25.9%
Cc1cccc(Cn2nnc3c(=O)[nH]c(C4CCCN(C(=O)c5ccc(C(C)(C)C)cc5)C4)nc32)c1 (configuration not stated)	22.4µM*	x	x	x	-11.1%
O=C(NC(=S)NCc1ccc(F)cc1)c1ccccc1	x	9.5%	-12.1%	x	15.8µM*
O=C1CSC(c2ccc(F)cc2)N1c1ccccc1F (configuration not stated)	i	-4.0%	10.2%	-8.1%	-3.9%
CNc1ncncc1-c1ccc(C(=O)N(C)C)cc1	x	x	x	x	31.6µM*
COc1ccccc1NC(=O)c1cc(=O)c2ccccc2o1	x	x	x	x	7.5%
C/C(=N\NC(=O)C(C)C)c1ccccc1	x	x	x	x	-18.3%
Cc1ccccc1C(=O)Nc1scc(-c2ccc(Br)cc2)c1C(=O)O	i	39.8µM*	5.6%[15.4 µM]	x	u
Cc1cccc(NC(=O)Oc2ccc(Cl)c3cccnc23)c1	i	x	-40.2%	x	39.8µM*
CCCn1c(=O)c2sccc2n2c(CCCC(=O)Nc3ccccc3OCC)nnc12	i	x	x	x	0.0%
